The values below come from the supplement of paper PMC9942566.

± gives the standard deviation of the averaged measurements.

In this test the test system is Serratia marcescens K904 PosmB-luxCDABE reporter (pMQ747). In words: PosmB-lux reporter fold induction (RLU/OD600 relative to no-compound control), highest over Biolog concentrations; higher = stronger reporter activation. The note with it: ΔrcsB mutant CMS5177; 4 h. As to the method:
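Serratia marcescens K904 (wild type) or its isogenic ΔrcsB mutant, carrying the Rcs-dependent PosmB-luxCDABE reporter plasmid pMQ747, was grown in LB at OD600 0.1 in Biolog Phenotype MicroArray plates PM11-20 for 4 h at 30-32°C. Each compound is present at 3-4 proprietary concentrations (not stated); per the Fig. S1 legend the value given is the highest fold over those wells. Three independent trials.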
`NCC(=O)O` [Glycine] (Biolog plate: PM13, well positions: F5-8): the “PosmB-lux reporter fold induction” value was determined as 1.39 ± 0.27.

Regarding `CSc1ccc2c(c1)N(CCC1CCCCN1C)c1ccccc1S2` (stereo not given) [thioridazine] (Biolog plate: PM20, well positions: C1-4), the “PosmB-lux reporter fold induction” value was 1.11 ± 0.088. Consider `CC(C)(C)CC(C)(C)c1ccc(OCCOCC[N+](C)(C)Cc2ccccc2)cc1` [Benzethonium chloride] (Biolog plate: PM12, well positions: E9-12), for which the “PosmB-lux reporter fold induction” value is 1.69 ± 0.07. As for `CC(C)NCC(O)COc1cccc2ccccc12` (racemic) [D,L-propranolol] (Biolog plate: PM20, well positions: B5-8), the “PosmB-lux reporter fold induction” value was found to be 1.24 ± 0.19.

For the molecule `CC1(C)S[C@@H]2[C@H](NC(=O)Cc3ccccc3)C(=O)N2[C@H]1C(=O)O` [Penicillin G] (Biolog plate: PM12, well positions: A2-4), the “PosmB-lux reporter fold induction” value was determined as 1.02 ± 0.19.

Regarding `CC1(C)S[C@@H]2[C@H](NC(=O)COc3ccccc3)C(=O)N2[C@H]1C(=O)O.CN(C)[C@@H]1C(O)=C(C(=O)NCN2CCN(CCO)CC2)C(=O)[C@@]2(O)C(O)=C3C(=O)c4c(O)cccc4[C@@](C)(O)[C@H]3C[C@@H]12` [Penimepicycline] (Biolog plate: PM12, well positions: B5-8), the “PosmB-lux reporter fold induction” value stood at 1.27 ± 0.3. With `N=C(NCCCCCCNC(=N)NC(=N)Nc1ccc(Cl)cc1)NC(=N)Nc1ccc(Cl)cc1` [chlorhexidine] (Biolog plate: PM19, well positions: C1-4), the “PosmB-lux reporter fold induction” value worked out at 1.19 ± 0.57.

Consider `c1ccc(-c2ccccn2)nc1` [2,2'-Dipyridyl] (Biolog plate: PM13, well positions: B5-8), for which the “PosmB-lux reporter fold induction” value was found to be 1.71 ± 1.3. As for `OC(CCN1CCCCC1)(c1ccccc1)c1ccccc1` [pridinol] (Biolog plate: PM20, well positions: F9-12), the “PosmB-lux reporter fold induction” value came to 1.5 ± 0.42. In the case of `[Cl-].[Li+]` [lithium chloride] (Biolog plate: PM17, well positions: F1-4), the “PosmB-lux reporter fold induction” value is 2.92 ± 1. Then `Cc1cc(C)nc(NS(=O)(=O)c2ccc(N)cc2)n1` [Sulfamethazine] (Biolog plate: PM12, well positions: D5-8), with 1.41 ± 0.34; and `O=C(N[C@H](CO)[C@H](O)c1ccc([N+](=O)[O-])cc1)C(Cl)Cl` [Chloramphenicol] (Biolog plate: PM11, well positions: F1-4), with 1.56 ± 0.59. Then `CSCCC(N)C(=O)NO` (racemic) [DL-methionine hydroxamate] (Biolog plate: PM17, well positions: F5-8), with 5.25 ± 1.3.

On to `CC1(C)S[C@@H]2[C@H](NC(=O)[C@H](NC(=O)N3CCNC3=O)c3ccccc3)C(=O)N2[C@H]1C(=O)O` [Azlocillin] (Biolog plate: PM13, well positions: B1-4), for which the “PosmB-lux reporter fold induction” value came out at 1.27 ± 0.56.

Regarding `NC[C@@H]1O[C@H](O[C@H]2[C@@H](O)[C@H](O[C@@H]3[C@@H](O)[C@H](N)C[C@H](N)[C@H]3O[C@H]3O[C@H](CN)[C@@H](O)[C@H](O)[C@H]3N)O[C@@H]2CO)[C@H](N)[C@@H](O)[C@@H]1O` [Neomycin] (Biolog plate: PM11, well positions: F9-12), the “PosmB-lux reporter fold induction” value worked out at 1.31 ± 0.23. For `O.O=S(=O)([O-])[O-].O=S(=O)([O-])[O-].O=S(=O)([O-])[O-].[Al+3].[Al+3]` [aluminum sulfate] (Biolog plate: PM16, well positions: F9-12), the “PosmB-lux reporter fold induction” value worked out at 1.54 ± 0.56. As for `CCn1nc(C(=O)O)c(=O)c2cc3c(cc21)OCO3` [cinoxacin] (Biolog plate: PM16, well positions: D9-12), the “PosmB-lux reporter fold induction” value worked out at 16.4 ± 3.4. For `Nc1ccn(C2OC(CO)C(O)C2O)c(=O)n1` [Cytosine-1-beta-D-arabino-furanoside] (Biolog plate: PM13, well positions: E1-4), the “PosmB-lux reporter fold induction” value is 1.91 ± 0.42. `CC1(C)S[C@@H]2[C@H](NC(=O)C(C(=O)O)c3ccccc3)C(=O)N2[C@H]1C(=O)O` (stereo not given in full) [Carbenicillin] (Biolog plate: PM14, well positions: G5-8): the “PosmB-lux reporter fold induction” value amounted to 1.05 ± 0.096. For `Cn1c(=O)c2c(ncn2C)n(C)c1=O` [caffeine] (Biolog plate: PM17, well positions: H5-8), the “PosmB-lux reporter fold induction” value came to 1.52 ± 0.34. `C[C@H]1O[C@@H](n2cc(F)c(=O)[nH]c2=O)[C@H](O)[C@@H]1O` [5-fluoro-5'-deoxyuridine] (Biolog plate: PM18, well positions: H1-4): the “PosmB-lux reporter fold induction” value was 1.75 ± 0.72. In the case of `O=c1ccc2ccccc2o1` [coumarin] (Biolog plate: PM19, well positions: A9-12), the “PosmB-lux reporter fold induction” value came to 0.853 ± 0.16. For `COc1ccc(CO)cc1OC` [3,4-Dimethoxy-benzyl alcohol] (Biolog plate: PM15, well positions: F1-4), the “PosmB-lux reporter fold induction” value is 1.65 ± 0.64.

Turning to `CN[C@@H]1[C@H](O[C@H]2[C@H](O[C@H]3[C@H](O)[C@@H](O)[C@H](NC(=N)N)[C@@H](O)[C@@H]3NC(=N)N)O[C@@H](C)[C@]2(O)CO)O[C@@H](CO)[C@H](O)[C@H]1O` [dihydro-streptomycin] (Biolog plate: PM19, well positions: G5-8), the “PosmB-lux reporter fold induction” value turned out to be 0.97 ± 0.18. With `CO[C@H]1/C=C/O[C@@]2(C)Oc3c(C)c(O)c4c(O)c(c(/C=N/N5CCN(C)CC5)c(O)c4c3C2=O)NC(=O)/C(C)=C\C=C\[C@H](C)[C@H](O)[C@@H](C)[C@@H](O)[C@@H](C)[C@H](OC(C)=O)[C@@H]1C` [Rifampicin] (Biolog plate: PM12, well positions: H5-8), the “PosmB-lux reporter fold induction” value is 17.2 ± 8.3.

As for `Oc1c(Cl)cc(Cl)c2cccnc12` [5,7-Dichloro-8-hydroxyquinoline] (Biolog plate: PM15, well positions: C1-4), the “PosmB-lux reporter fold induction” value turned out to be 1.43 ± 0.18. For the molecule `Oc1c(I)cc(Cl)c2cccnc12` [5-chloro-7-iodo-8-hydroxy-quinoline] (Biolog plate: PM16, well positions: A9-12), the “PosmB-lux reporter fold induction” value is 1.51 ± 0.53. Turning to `C[C@@H]1O[C@@H]1P(=O)(O)O` [Phosphomycin] (Biolog plate: PM16, well positions: A5-8), the “PosmB-lux reporter fold induction” value amounted to 1.57 ± 0.24. Regarding `CC(C)c1nc2nc(N)nc(N)c2nc1C(C)C` [2,4-Diamino-6,7-diisopropyl-pteridine] (Biolog plate: PM12, well positions: E1-4), the “PosmB-lux reporter fold induction” value was 2.91 ± 0.33. For `NC(=O)N/N=C/c1ccc([N+](=O)[O-])o1` [5-Nitro-2-furaldehyde semicarbazone] (Biolog plate: PM15, well positions: E5-8), the “PosmB-lux reporter fold induction” value amounted to 3.61 ± 0.9.

Turning to `On1ccccc1=S` [1-Hydroxy-pyridine-2-thione] (Biolog plate: PM14, well positions: C5-8), the “PosmB-lux reporter fold induction” value worked out at 1.1 ± 0.053. Consider `CN[C@@H]1[C@H](O)[C@H](NC)[C@H]2O[C@@]3(O)C(=O)C[C@@H](C)O[C@H]3O[C@@H]2[C@H]1O` [Spectinomycin] (Biolog plate: PM12, well positions: G1-4), for which the “PosmB-lux reporter fold induction” value amounted to 1.6 ± 0.68.

In the case of `N[C@H](CO)C(=O)O` [D-serine] (Biolog plate: PM17, well positions: A2-4), the “PosmB-lux reporter fold induction” value is 1.12 ± 0.081. As to `CCn1cc(C(=O)O)c(=O)c2cnc(N3CCNCC3)nc21` [pipemidic acid] (Biolog plate: PM18, well positions: B5-8), the “PosmB-lux reporter fold induction” value came out at 1.91 ± 0.5. On to `CO/N=C(\C(=O)N[C@@H]1C(=O)N2C(C(=O)O)=C(COC(N)=O)CS[C@H]12)c1ccco1` [Cefuroxime] (Biolog plate: PM13, well positions: D1-4), for which the “PosmB-lux reporter fold induction” value stood at 1.42 ± 0.51. `CCN1CCN(C(=O)N[C@@H](C(=O)N[C@@H]2C(=O)N3C(C(=O)O)=C(CSc4nnnn4C)CS[C@H]23)c2ccc(O)cc2)C(=O)C1=O` [cefoperazone] (Biolog plate: PM17, well positions: G9-12): the “PosmB-lux reporter fold induction” value was 1.44 ± 0.22.

For the molecule `O=C(O)c1cn(C2CC2)c2cc(N3CCNCC3)c(F)cc2c1=O` [ciprofloxacin] (Biolog plate: PM20, well positions: D5-8), the “PosmB-lux reporter fold induction” value was 1.49 ± 0.33. Then `NC(CO)C(=O)NO` (racemic) [D,L-Serine hydroxamate] (Biolog plate: PM12, well positions: C9-12), with 1.74 ± 1.6; and `O=C(N[C@H](CO)[C@H](O)c1ccc([N+](=O)[O-])cc1)C(Cl)Cl` [Chloramphenicol] (Biolog plate: PM14, well positions: F1-4), with 1.87 ± 1.1; and `c1ccc(-c2nn(-c3ccccc3)[n+](-c3cccc4ccccc34)n2)cc1` [tetrazolium violet] (Biolog plate: PM20, well positions: B9-12), with 0.262 ± 0.11.
